Compounds with a hit are over-represented: about 6.3% of the library has one in this group of screens.
tim10-1 inh: tim10-1 yeast growth inhibition. S. cerevisiae tim10-1 ts strain growth, BacTiter-Glo, 24 h. 330,000 tested, 2.2% active. inhibition, % at 20 µM;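 active means inhibition of at least 40%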;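 further: mutant grown at 25 °C; 0% = DMSO wells with yeast and 100% = wells holding no yeast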
MPTP block: blocks calcium-induced mitochondrial swelling | isolated mouse mitochondria, Ca2+ swelling absorbance, 30 min | inhibition, % at 10 µM | 360,000 tested, 1.4% active;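 active means inhibition of 50% or more, scaled per plate between neutral and stimulator controls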;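 further: 0% = DMSO wells given calcium and 100% = 1 mM EGTA wells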
TIM10 inh: inhibits growth of TIM10 yeast strain; S. cerevisiae TIM10 strain growth, BacTiter-Glo luminescence, 24 h; inhibition, % at 10 µM; 330,000 tested, 1.4% active; AID 463195;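 active means inhibition of 40% or more at the single tested concentration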;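 further: wild-type TIM10 isogenic control strain grown at permissive 25 °C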
tim23-1 inh: growth inhibitors of tim23-1 mutant yeast; S. cerevisiae tim23-1 growth, BacTiter-Glo luminescence, 24 h; inhibition, % at 20 µM; 330,000 tested, 1.3% active; AID 463212;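 active means growth inhibition of the mutant yeast at or above 50%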;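 further: temperature-sensitive mutant grown at 25 °C; plate controls were DMSO-treated mutant yeast for no effect and medium wells lacking yeast for full effect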
Mdm2 MdmX PPI: inhibitors of human Mdm2/MdmX interaction; SaOS-2 split-luciferase Mdm2/MdmX complementation, luminescence; O15151+Q00987; AID 485346; inhibition, % at 8 µM; 330,000 tested, 3% active;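 active means inhibition of at least 50% at 8 µM in the primary screen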
Target sequence (O15151 whole entry, looked up): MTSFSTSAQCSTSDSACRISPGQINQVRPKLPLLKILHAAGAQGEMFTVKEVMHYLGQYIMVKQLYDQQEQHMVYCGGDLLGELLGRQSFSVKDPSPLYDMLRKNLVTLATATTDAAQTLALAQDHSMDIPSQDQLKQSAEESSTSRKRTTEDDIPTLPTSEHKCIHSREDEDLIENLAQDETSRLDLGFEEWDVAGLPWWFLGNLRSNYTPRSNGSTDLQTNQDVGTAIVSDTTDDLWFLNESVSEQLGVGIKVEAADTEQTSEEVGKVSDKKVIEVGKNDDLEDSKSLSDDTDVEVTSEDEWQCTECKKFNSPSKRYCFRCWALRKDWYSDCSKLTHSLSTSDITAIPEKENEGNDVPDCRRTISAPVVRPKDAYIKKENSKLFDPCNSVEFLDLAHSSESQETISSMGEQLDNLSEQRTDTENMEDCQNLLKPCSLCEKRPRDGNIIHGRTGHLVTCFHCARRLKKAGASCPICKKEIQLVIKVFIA
Target sequence (Q00987 whole entry, looked up): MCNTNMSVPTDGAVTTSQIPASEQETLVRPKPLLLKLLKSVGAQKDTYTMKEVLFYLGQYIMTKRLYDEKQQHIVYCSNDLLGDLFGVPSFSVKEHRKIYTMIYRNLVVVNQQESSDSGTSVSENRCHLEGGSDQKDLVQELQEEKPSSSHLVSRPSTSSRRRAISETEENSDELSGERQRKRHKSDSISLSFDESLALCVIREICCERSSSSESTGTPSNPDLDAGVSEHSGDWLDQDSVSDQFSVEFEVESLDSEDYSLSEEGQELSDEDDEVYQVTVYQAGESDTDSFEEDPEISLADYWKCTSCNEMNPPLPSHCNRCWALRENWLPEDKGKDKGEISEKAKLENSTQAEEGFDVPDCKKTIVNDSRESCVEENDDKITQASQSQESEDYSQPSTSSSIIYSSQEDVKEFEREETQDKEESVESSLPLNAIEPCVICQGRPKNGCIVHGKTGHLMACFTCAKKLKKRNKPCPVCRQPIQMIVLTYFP
Mdm2-MdmX conf: human Mdm2/MdmX binding inhibition, confirmed. shares compounds with Mdm2 MdmX PPI. luminescent assay. inhibition, % at 8 µM. 10,000 tested, 55% active; in the data active means inhibition above about 40%
Full FLuc ctr: counter-screen for Mdm2/MdmX inhibitors: full-length luciferase; AID 504607; 6,200 tested, 77% active; SaOS-2 full-length luciferase counterscreen, luminescence; shares compounds with Mdm2 MdmX PPI; inhibition, % at 8 µM;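 active means mean inhibition at 8 µM reaching about 37%, which flags the compound as non-specific, limit read from the data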;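 further: p53-null SaOS-2 cells with luciferase driven by a doxycycline-inducible promoter; compound on cells about two nights before reading with doxycycline added after day one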
Active calls of the source: *; x = no result shown.

SMILES	tim10-1 inh	MPTP block	TIM10 inh	tim23-1 inh	Mdm2 MdmX PPI	Mdm2-MdmX conf	Full FLuc ctr
CCc1ccccc1NC(=O)Nc1ccc2c(c1)OCO2	6.6	5.2	-8.7	-11.0	-2.8	x	x
O=C(C1CCN(c2nc(-c3ccccc3)nc3c2CCC3)CC1)N1CCCC1	21.7	-2.1	7.9	19.0	25.2	x	x
O=C1NC[C@@H](CCCCN2C[C@H](Cc3ccccc3)N(CCc3ccc(O)cc3)C(=O)C2=O)N(CC2CCCCC2)C1=O	x	-2.1	x	x	x	x	x
O=C(CSc1nc(-c2ccco2)cc(C(F)(F)F)n1)Nc1ccc2c(c1)CCC2	2.5	2.2	7.2	7.7	51.9*	60.8*	44.5*
O=C(NC1CCCC1)C1C(c2ccc(C(F)(F)F)cc2)=Nc2ccccc2N1C(=O)c1cccc2ccccc12 (centres undefined)	x	0.6	x	x	x	x	x
N#C/C(=C\c1cn(CCOc2ccccc2F)c2ccccc12)C(=O)NCc1cccs1	2.1	1.2	-15.9	-22.3	54.5*	21.4	x
C=CCn1c(C)c(/C=C/c2cc[n+](C)cc2)c2ccccc21	-6.9	1.5	7.8	-4.5	64.2*	40.7*	69.4*
Cc1ccc(S(=O)(=O)N(CC(=O)NC2CC3CCC2C3)c2ccccc2)cc1 (centres undefined)	x	0.9	x	x	x	x	x
CCCCCCn1c(=O)n2n(c1=O)[C@@H]1CN(S(=O)(=O)c3ccc(C)cc3)C[C@]1(O)[C@@H](OC(=O)NCc1ccco1)C2	x	0.3	x	x	x	x	x
C[C@@H]1CN([C@@H](C)CO)C(=O)Cc2cc(NC(=O)Nc3cccc4ccccc34)ccc2O[C@@H]1CN(C)Cc1ccc(C(F)(F)F)cc1	5.4	1.7	4.5	6.8	64.8*	30.7	x
CCOC(=O)[C@]12CCCC=C1N(Cc1ccco1)C(=O)[C@H](CC(=O)NCc1ccccc1)C2	x	0.5	x	x	x	x	x
Cc1ccccc1NCc1ccc(O)c2ncccc12	29.4	3.2	16.7	16.5	83.9*	76.0*	41.3*
O=C(NC1CCCCCC1)C1CCC(CNS(=O)(=O)c2ccc(Br)s2)CC1 (centres undefined)	0.6	-1.7	-40.6	-17.8	51.4*	11.2	x
CCCCNC(=O)C1(C)CCCCN1Cc1ccccc1-c1ccccc1 (centres undefined)	x	-2.3	x	x	x	x	x
O=C(NCc1ccc(F)cc1)C(=O)Nc1nc(C23CC4CC(CC(C4)C2)C3)cs1	8.9	11.3	23.7	4.0	58.8*	29.9	x
CCOC(=O)c1c(NC(C)=O)sc2c(OC)c(Br)ccc12	10.0	-0.5	2.4	5.7	21.5	x	x
CCC(C)CN1C(=O)CSCC1(C)C(=O)Nc1ccc2c(c1)OCCO2 (centres undefined)	x	0.2	x	x	x	x	x
Oc1ccc(CCNc2c3ccccc3nc3ccccc23)cc1O	-15.7	2.4	-14.0	-0.7	64.0*	51.2*	76.2*
CCOC(=O)c1c(NC(=O)c2cc(C)on2)c2cc([N+](=O)[O-])ccc2n1C	-5.0	x	1.0	5.6	85.3*	5.8	x
Cc1ccc(NC(=O)CSc2nnc3n2CCCCC3)cc1S(=O)(=O)N1CCOCC1	x	-0.5	x	x	x	x	x
COCc1ccc(O)c2ncccc12	-2.4	-6.1	3.0	-12.4	59.8*	36.5	58.9*
O=C(Nc1nc(OCCN2CCCC2=O)cnc1/C=C\c1ccccc1)c1cc2ccccc2s1	x	-0.2	x	x	x	x	x
O=C(NCc1ccccc1)c1cccc2c1C(=O)c1ccc(/C=C/c3ccccc3)cc1S2(=O)=O	6.0	0.7	0.4	5.7	76.6*	20.7	x
C[C@@H]1CN([C@@H](C)CO)C(=O)c2cc(Br)cnc2O[C@H]1CN(C)C(=O)Nc1ccccc1	x	-0.4	x	x	x	x	x
COc1ccc(S(=O)(=O)N(Cc2ccccc2)Cc2nc3ccccc3c(=O)[nH]2)cc1	3.2	-3.4	1.1	-5.8	20.8	x	x
SMILES	tim10-1 inh	MPTP block	TIM10 inh	tim23-1 inh	Mdm2 MdmX PPI	Mdm2-MdmX conf	Full FLuc ctr
Cc1cc(NC(=O)COC(=O)c2oc3c(ccc4ccccc43)c2C)no1	-1.5	-0.8	7.6	11.0	58.7*	31.0	58.7*
COc1cccc(-c2nc3c(c(SCC(=O)N4CCOCC4)n2)Cc2c(CO)cnc(C)c2O3)c1	-4.3	-1.3	10.5	-3.9	64.6*	30.8	70.7*
CNC(=O)CN(c1cc(OCCOC)c(Cl)cc1Cl)S(=O)(=O)c1ccc(OC)cc1	20.2	1.8	6.3	12.5	56.5*	48.1*	79.3*
CC1C(=O)N(Cc2cn(CCC3OCCCO3)nn2)CCS(=O)(=O)N1Cc1ccc(-c2ccc(Cl)cc2)cc1 (centres undefined)	x	-2.0	x	x	x	x	x
Cc1ccc(-n2nnnc2SCC(=O)Nc2ncc(Cc3ccccc3Cl)s2)cc1	6.0	-2.8	16.1	-9.6	58.8*	-24.4	x
Cn1cc([N+](=O)[O-])c(C(=O)Nc2nccs2)n1	4.3	0.0	-4.2	6.6	57.2*	16.6	x
CCOC(=O)C1=C(C)Nc2nc3ccccc3n2C1c1ccccc1 (centres undefined)	22.3	0.9	0.2	6.0	53.6*	7.5	x
Cc1ccc(C)c(CSc2nnc(CCN)o2)c1	15.6	-1.6	7.2	8.1	16.9	x	x
C#CCOCCOCCOCCNc1nc(N2CCN(C(=O)CCCCCCCCCCNC(=O)[C@H](CCCCN)n3cc(C)nn3)CC2)nc(N2CCN(C(=O)CCCCCCCCCCNC(=O)[C@@H]([C@H](C)O)n3cc(C)nn3)CC2)n1	30.0	-4.2	10.3	34.5	78.3*	3.7	x
CN(C)S(=O)(=O)c1cccc(C(=O)Nc2ccccc2)c1	-14.1	-1.6	6.8	4.3	-19.5	x	x
O=C(NC(=S)Nc1nc(-c2ccc([N+](=O)[O-])cc2)cs1)c1ccco1	5.6	1.9	2.4	-3.2	55.0*	27.6	x
Cc1n[nH]c(=S)n1/N=C/c1ccccc1OCc1ccc(Cl)cc1Cl	3.0	1.8	-10.8	-3.0	52.6*	10.8	x
Cn1cc(/C=C2\SC(=S)N(N3CCOCC3)C2=O)c2ccccc21	-11.5	-2.7	-15.0	-5.5	50.4*	6.3	x
COc1cccc(NC(=O)CN(C)CC(=O)Nc2ccc(C)c([N+](=O)[O-])c2)c1	-44.2	2.0	-14.1	-12.9	61.2*	46.4*	41.7*
Cc1ccccc1Nc1c(-c2ccncc2)nc2ccc(Cl)cn12	-12.1	1.8	-14.8	14.3	75.1*	49.0*	71.0*
O=S(=O)(c1ccccc1OC(F)(F)F)N1CCN(c2ccnc3cc(Cl)ccc23)CC1	31.9	1.2	6.4	41.3	58.9*	27.9	x
CC1(C(=O)NS(=O)(=O)c2ccccc2Cl)CCN1C(=O)CCc1cccs1 (centres undefined)	x	0.4	x	x	x	x	x

High-throughput results: PubChem, Sanford-Burnham Center for Chemical Genomics
